# According to paper PMC5540273 (PLoS ONE, 2017):
# Test system: MAP3K3
# Conditions: concentration: 1 μM, replicates: in singlicate; n = 1
# 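Also: KINOMEscan kinase panel screen.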
row,SMILES,%Inh [%]
1,COC(=O)c1c(-c2ccccc2)c2cc(Br)ccc2c(=O)n1Cc1ccc(S(C)(=O)=O)cc1,32
2,Cc1nnc(-c2ccc(C)c(-c3ccc(C(=O)O)cc3)c2)o1 [GW608005],0
3,COc1cc2nccc(Nc3ccc(OCc4ccc(NC(C)=O)cc4)cc3)c2cc1OC.Cl [GW440135],0
4,Cc1nc(N(C)[C@H]2CN(C(=O)CC#N)CC[C@H]2C)c2cc[nH]c2n1,7
5,Nc1nc(N)c2nc(-c3ccccc3)[nH]c2n1 [SKF-12778],13
6,Cl.c1ccc(Cn2cnc3cc(Nc4ncnc5ccccc45)ccc32)cc1 [GW272142],0
7,COC(=O)c1c(-c2ccccc2)c2cc(Br)ccc2c(=O)n1Cc1ccc(NC(=O)CCC(=O)O)cc1,18
8,O=C(Nc1ccc2c(c1)OCO2)NC1CCN(c2ccnc(NCc3ccc(F)cc3)n2)CC1 [GSK1379859],0
9,Cc1ccccc1COc1cc(-n2cnc3cc(Cl)ccc32)sc1C(N)=O [GW813349],11
10,Nc1n[nH]c2ncc(-c3ccccc3)cc12 [SB-517081],0
11,COc1ccc(-c2coc3ccc(-c4nnc(SCc5cccc(C#N)c5)o4)cc23)cc1,12
12,Cc1cccc(-c2nc(Nc3ccc4c(cnn4C)c3)c3ccccc3n2)n1 [GW876731],10
13,CN(C)c1cc(-c2ccc3c(N)n[nH]c3c2)nc(N)n1 [GSK2219329],0
14,COc1cc2ncn(-c3cc(OCCCc4ccccc4)c(C(N)=O)s3)c2cc1OC [GSK205189],0
